Here are results for 40 molecules from PubChem BioAssay (NCATS).

Structures are written as SMILES. Where “and” joins values, the source holds several entries; their conditions need not be identical. Equal values may be shown once. Inconclusive results are not listed. Calls of active or inactive are those of the source. Calls follow the shape of the dose curve; as a rule, active = well fitted inhibition curve with a large enough effect; inconclusive = small, poorly fitted or top-dose-only effect; inactive = flat fitted curve, though single readings scatter. Where a SMILES comes first, the peptide text is derived from it. Bridges are numbered along the chain shown (N, C = ends). [ ]: non-standard residue; d: D form. Orn = NCCC[C@H](N)C(=O)O; Mpa = O=C(O)CCS
% is scaled to controls: 0 for no effect and ±100 for the full control effect; potency is read from the fitted curve at half-maximal effect.

For the test, the system named is astro (control astrocytes). Nature of the test: Drug repurposing screens with cells derived from glioblastoma tumor samples (AID 1345199). Also: nearly all actives have a fitted effect of over 40% in size. The conditions noted are these: viability, ATP luminescence, 48 h; series mostly up to 45.9 µM; activity, negative = cell killing: at the top concentration. The protocol:
CD133+ cells were isolated from GBM patient biopsies and cultured as neurospheres. Neurospheres from four patients were used to screen the NCATS pharmaceutical collection (NPC) library of approved drugs and bioactive compounds. […] The neurospheres were incubated with drugs for 48 hours in 1536-well format, then assayed with an ATP content cell viability assay. […] These hits were cherry picked to confirm activity in the four original GBM lines screened plus three other slower growing GMB lines (unable to yield enough cells for a full primary screen). Variable activities of the confirmed primary hits in the different GBM patient lines were observed. The patient line 206 responded to the greatest number of compounds and line 923 responded to the least amount of active compounds.
As to `CO[C@H]1[C@@H](O)[C@H](N)[C@@H](O[C@H]2O[C@H]([C@H](C)N)CC[C@H]2N)[C@H](O)[C@@H]1N(C)C(=O)CN`, the “activity, negative = cell killing” value is 4.47% (inactive).
Turning to `CC1(C)S[C@@H]2[C@H](NC(=O)[C@H](N)c3ccccc3)C(=O)N2[C@H]1C(=O)OCOC(=O)[C@@H]1N2C(=O)C[C@H]2S(=O)(=O)C1(C)C`, the “activity, negative = cell killing” value was -4.02% (inactive).
The same measure, in the same setting: the same measure for `CCC(=O)OCC(=O)[C@@]1(OC(=O)CC)[C@@H](C)C[C@H]2[C@@H]3CCC4=CC(=O)C=C[C@]4(C)[C@@]3(Cl)[C@@H](O)C[C@@]21C`: -17.2% (inactive).
Turning to `CC1=C(C(=O)OCCN(Cc2ccccc2)c2ccccc2)C(c2cccc([N+](=O)[O-])c2)C(P2(=O)OCC(C)(C)CO2)=C(C)N1` (stereo not given), the “activity, negative = cell killing” value was 15.3% (inactive).
Still for that read-out and setting: the same measure for `O=P(O)(O)C(Sc1ccc(Cl)cc1)P(=O)(O)O`: 1.18% (inactive).
`CO[C@H]1C[C@H](O[C@H]2[C@H](C)O[C@@H](O[C@@H]3/C(C)=C/C[C@@H]4C[C@@H](C[C@]5(C=C[C@H](C)[C@@H](C6CCCCC6)O5)O4)OC(=O)[C@@H]4C=C(C)[C@@H](O)[C@H]5OC/C(=C\C=C\[C@@H]3C)[C@]54O)C[C@@H]2OC)O[C@@H](C)[C@@H]1O`: the Potency was 17.8 µM (active).
As to `O=S(=O)(O)Oc1ccc(C(c2ccc(OS(=O)(=O)O)cc2)c2ccccn2)cc1`, the “activity, negative = cell killing” value is 9.94% (inactive).
Still for that read-out and setting: then `COc1ccc(CNCC(O)COc2ccc3[nH]c(=O)ccc3c2)cc1OC` (stereo not given), with -8.7% (inactive); and `COc1cc2[nH]c(C)c(CCN3CCN(c4ccccc4)CC3)c2cc1OC`, with -15.3% (inactive); and `NC(=O)C[C@@H](N)C(=O)O`, with 3.86% (inactive).
In the case of `c1cnc2cc3c(cc2n1)[C@@H]1CNC[C@H]3C1`, the “activity, negative = cell killing” value is -10.4% (inactive).
Turning to `O=C(Cn1cnnn1)N[C@@H]1C(=O)N2C(C(=O)O)=C(CSc3nncs3)CS[C@H]12`, the Potency entry was “inactive”.
`CC(C)(S)C(=O)N[C@@H](CS)C(=O)O`: the Potency result is “inactive”.
On to `O=C(O)[C@@H](O)[C@H](O)[C@H](O)[C@@H](O)C(=O)O` (tested in a mixture with another compound), for which the “activity, negative = cell killing” value was -2.61% (inactive).
As to `CS(=O)(=O)OCCCNCCCOS(C)(=O)=O`, the “activity, negative = cell killing” value was -4.37% (inactive).
`C/C(=C(/CCO)SSCC1CCCO1)N(C=O)Cc1cnc(C)nc1N` (stereo not given): the Potency result is “inactive”.
As for `O=C1O[C@H]2[C@H](O)[C@@H]1OC(O)[C@H]2O` (stereo not given in full), the “activity, negative = cell killing” value was -11.8% (inactive).
Consider `CCCCOC(=O)C(=O)Nc1cccc(-c2nn[nH]n2)c1`, for which the “activity, negative = cell killing” value is -7.81% (inactive).
The same measure, in the same setting: then `CN(C(=O)CO)c1c(I)c(C(=O)NCC(O)CO)c(I)c(C(=O)NCC(O)CO)c1I` (stereo not given), with -9.82% (inactive).
Consider `CCC(C)[C@H]1O[C@]2(C=C[C@@H]1C)C[C@@H]1C[C@@H](C/C=C(\C)[C@@H](O[C@H]3C[C@H](OC)[C@@H](O[C@H]4C[C@H](OC)[C@H](NC(C)=O)[C@H](C)O4)[C@H](C)O3)[C@@H](C)/C=C/C=C3\CO[C@@H]4[C@H](O)C(C)=C[C@@H](C(=O)O1)[C@]34O)O2` (stereo not given in full), for which the Potency is 6.31 µM (active) and 20 µM (active).
With `CCCN(CC)C(CC)C(=O)Nc1c(C)cccc1C` (stereo not given), the “activity, negative = cell killing” value is -13.7% (inactive).
For the molecule `O.O=C([O-])CC([S-])C(=O)[O-].[Au+].[Na+].[Na+]` (stereo not given), the “activity, negative = cell killing” value is -14.1% (inactive).
Still for that read-out and setting: the same measure for `O=C1O[C@@H]2[C@@H](O)[C@H](O)O[C@@H]2[C@H]1O`: -11.7% (inactive); for `N[C@@H](C(=O)N[C@H]1C(=O)N2C(C(=O)O)=C(Cl)CC[C@H]12)c1ccccc1`: -9.35% (inactive); for `CC(=O)OC[C@H]1O[C@@H](O[C@H]2[C@H](O)[C@@H](OC(=O)c3ccccc3C(=O)O)[C@H](O)O[C@@H]2COC(C)=O)[C@H](O)[C@@H](OC(=O)c2ccccc2C(=O)O)[C@@H]1O`: -3.67% (inactive).
On the same count and under the same terms, then `CC(C(=O)O)c1ccc(C2CCCCC2)c2ccccc12` (stereo not given), with -11.8% (inactive).
Take `C/C(=C(\CCOC(=O)c1ccccc1)SS/C(CCOC(=O)c1ccccc1)=C(/C)N(C=O)Cc1cnc(C)nc1N)N(C=O)Cc1cnc(C)nc1N`: the “activity, negative = cell killing” value is -18.3% (inactive).
Consider `Oc1cccc(-c2c3nc(c(-c4cccc(O)c4)c4ccc([nH]4)c(-c4cccc(O)c4)c4nc(c(-c5cccc(O)c5)c5ccc2[nH]5)CC4)C=C3)c1`, for which the Potency was 25.1 µM (active).
Take `CCC(C)(C)OC(=O)N[C@@H](Cc1c[nH]c2ccccc12)C(=O)N[C@@H](CCSC)C(=O)N[C@@H](CC(=O)O)C(=O)N[C@@H](Cc1ccccc1)C(N)=O`: the “activity, negative = cell killing” value was -20.3% (inactive).
With `COCC1=C(C(=O)OC(C)OC(=O)OC(C)C)N2C(=O)[C@@H](NC(=O)/C(=N\OC)c3csc(N)n3)[C@H]2SC1` (stereo not given in full), the Potency entry was “inactive”.
As to `NCCCC[C@H](NC(=O)[C@@H]1CCCN1C(=O)[C@@H]1CSSC[C@H](NC(=O)CNC(=O)CNC(=O)CN)C(=O)N[C@@H](Cc2ccc(O)cc2)C(=O)N[C@@H](Cc2ccccc2)C(=O)N[C@@H](CCC(N)=O)C(=O)N[C@@H](CC(N)=O)C(=O)N1)C(=O)NCC(N)=O` (H-GGGCYFQNCPKG-NH2; disulfide 4-9), the “activity, negative = cell killing” value is -12.9% (inactive).
The same measure, in the same setting: then `O=P(O)(O)OC(Cn1cncn1)(Cn1cncn1)c1ccc(F)cc1F`, with -12.2% (inactive).
Consider `CCOc1ccc(N=C(C)Nc2ccc(OCC)cc2)cc1`, for which the “activity, negative = cell killing” value was -14.7% (inactive).
Still for that read-out and setting: then `OCC(O)COc1ccc(Cl)cc1` (stereo not given), with 10.3% (inactive).
For the molecule `CO[C@@H]1[C@@H](O[C@@H]2O[C@H](C)[C@@H](O[C@H]3C[C@@](C)(O)[C@@H](OC(=O)CC(C)C)[C@H](C)O3)[C@H](N(C)C)[C@H]2O)[C@@H](CC=O)C[C@@H](C)[C@@H](O)/C=C/C=C/C[C@@H](C)OC(=O)C[C@H]1O`, the Potency entry was “inactive”.
In the case of `NCCC(=O)[N-][C@@H](Cc1cnc[nH]1)C(=O)O.[Zn]`, the “activity, negative = cell killing” value is -6.19% (inactive).
Same read-out and setting: the same measure for `CCOc1ccc(C[C@H]2NC(=O)CCSSC[C@@H](C(=O)N3CCC[C@H]3C(=O)N[C@@H](CCCN)C(=O)NCC(N)=O)NC(=O)[C@H](CC(N)=O)NC(=O)[C@H]([C@@H](C)O)NC(=O)[C@H]([C@@H](C)CC)NC2=O)cc1` ([Mpa][dY](Et)ITNCP[Orn]G-NH2; disulfide 1-6): -0.979% (inactive); for `CCCCCCCCCCCCCCCC(=O)OC[C@H](O)[C@H]1OC(=O)C(O)=C1O`: -25.8% (inactive).
Still for that read-out and setting: then `CCOC(=O)COc1ccc2c(C)c(CCN(CC)CC)c(=O)oc2c1`, with 4.1% (inactive).
For `NCCC[C@H](N)C(=O)O`, the “activity, negative = cell killing” value is -8.29% (inactive).
